Screening results: PubChem BioAssay, Broad Institute
miR122 inh: miR-122 Renilla sensor signal increase in Huh7, primary screen, miR-122 inhibitor project, cell-based, single point, plate reader; Huh7 miR-122 Renilla luciferase sensor, 48 h; neutral wells = 0, positive control = 100; activation (reporter increase), % at 12.5 µM; hit rate 0.3% among 340,000;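 active = mean replicate activation score at least 90 and every replicate individually at or above 90; inconclusive = only one of the two criteria met; inactive = neither criterion met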;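 note: higher luciferase means less miR-122 activity so hits act as miR-122 inhibitors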
GSIS activator: GLuc luminescence reporter in INS-1E cells, primary screen for activators of glucose-dependent secretion of insulin; AID 743287, 2014; hit rate 0.61% among 370,000; activation, % at 16.6 µM; INS-1E GLuc reporter insulin secretion, 2-3 h;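 active = lowest replicate activation of at least 40%, so every replicate reaches that level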
NSD2 inh: NSD2 histone methyltransferase inhibitors, primary screen, biochemical, AlphaScreen, single concentration, set 2 | NSD2 peptide methylation, 120 min | Histone-lysine N-methyltransferase NSD2 (Homo sapiens), O96028 | inhibition, % at 12.5 µM | hit rate 0.54% among 310,000
Target sequence (O96028 whole entry, looked up): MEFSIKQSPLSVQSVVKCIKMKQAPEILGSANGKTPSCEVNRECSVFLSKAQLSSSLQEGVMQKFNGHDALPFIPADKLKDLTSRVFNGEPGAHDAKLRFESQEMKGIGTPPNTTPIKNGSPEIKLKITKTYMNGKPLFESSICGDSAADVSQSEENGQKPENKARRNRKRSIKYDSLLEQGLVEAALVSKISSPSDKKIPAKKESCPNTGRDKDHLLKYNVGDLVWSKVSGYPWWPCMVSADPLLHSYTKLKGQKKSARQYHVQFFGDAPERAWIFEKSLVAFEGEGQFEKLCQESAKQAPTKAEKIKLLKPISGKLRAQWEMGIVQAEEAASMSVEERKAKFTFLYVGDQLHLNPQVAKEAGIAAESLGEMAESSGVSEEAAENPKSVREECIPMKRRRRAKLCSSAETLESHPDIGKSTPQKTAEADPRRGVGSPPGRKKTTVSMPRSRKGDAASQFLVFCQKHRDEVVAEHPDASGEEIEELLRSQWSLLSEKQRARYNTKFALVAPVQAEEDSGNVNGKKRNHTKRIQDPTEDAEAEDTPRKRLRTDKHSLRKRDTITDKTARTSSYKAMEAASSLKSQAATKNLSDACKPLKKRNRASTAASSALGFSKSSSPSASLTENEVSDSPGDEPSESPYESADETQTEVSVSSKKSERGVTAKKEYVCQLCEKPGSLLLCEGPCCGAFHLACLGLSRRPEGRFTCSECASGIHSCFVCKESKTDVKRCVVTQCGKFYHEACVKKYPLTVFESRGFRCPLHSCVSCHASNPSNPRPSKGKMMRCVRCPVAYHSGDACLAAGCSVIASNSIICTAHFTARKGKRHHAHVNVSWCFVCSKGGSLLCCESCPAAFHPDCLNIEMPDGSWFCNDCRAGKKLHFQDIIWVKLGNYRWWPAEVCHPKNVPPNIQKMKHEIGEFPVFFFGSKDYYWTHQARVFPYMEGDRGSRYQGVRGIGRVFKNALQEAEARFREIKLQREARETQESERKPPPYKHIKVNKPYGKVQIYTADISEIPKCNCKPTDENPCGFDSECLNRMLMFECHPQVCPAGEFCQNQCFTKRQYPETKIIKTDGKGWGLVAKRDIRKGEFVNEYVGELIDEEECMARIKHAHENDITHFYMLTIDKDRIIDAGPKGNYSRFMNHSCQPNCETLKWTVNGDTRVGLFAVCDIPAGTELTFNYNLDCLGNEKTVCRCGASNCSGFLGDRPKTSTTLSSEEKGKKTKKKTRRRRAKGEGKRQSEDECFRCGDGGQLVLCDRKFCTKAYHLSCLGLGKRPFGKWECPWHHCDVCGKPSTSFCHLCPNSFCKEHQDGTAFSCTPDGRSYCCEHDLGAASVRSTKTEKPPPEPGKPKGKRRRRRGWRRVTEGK
MITF act: activators of MITF-driven TRPM1 promoter reporter, primary screen, cell-based, SK-MEL-5, luciferase, single point; SK-MEL-5 TRPM1-promoter luciferase, 24 h; % of positive control, neutral wells = 0; activation, % at 12.5 µM; hit rate 0.75% among 300,000;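 active = mean activation of at least 80% with every replicate also reaching 80%; inconclusive = mean reaches 80% but some replicate falls short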
Wnt act: Wnt/beta-catenin pathway activators, primary screen, cell-based, plate reader, single point. hit rate 1.2% among 300,000. AID 743398, 2014. Wnt/beta-catenin reporter cell assay, activator. activation, % at 9.35 µM; in the data active = activation above about 30%, passing the limit was not always enough; inconclusive = no clear call, values can overlap the other calls
DYRK1A inh: rat Dyrk1A kinase inhibitors, primary screen, biochemical, single point, plate reader | Dual specificity tyrosine-phosphorylation-regulated kinase 1A (Rattus norvegicus), Q63470 | ADP-Glo luminescence, NFATc1 peptide | inhibition, % at 12.5 µM | hit rate 0.43% among 310,000
Hits are given with their value; i = inactive; ? = inconclusive; nt = no result shown. Only some compounds are listed: those with a hit (about 2.4% of all), similar ones and a draw of the others. Cut-off read from the data, not from the text of the source, unless noted: active = inhibition above about 50%; inactive = the rest.

SMILES	miR122 inh	GSIS activator	NSD2 inh	MITF act	Wnt act	DYRK1A inh
C[C@H]1CN([C@@H](C)CO)C(=O)c2cc(NS(C)(=O)=O)ccc2O[C@H]1CN(C)S(=O)(=O)c1ccc(Cl)cc1	i	i	nt	nt	nt	nt
CC(=O)N(C)C[C@@H]1Oc2ncccc2C(=O)N(C)C[C@H]1C	nt	i	nt	nt	nt	nt
Cc1cccc(NC(=O)c2sc3nc(N)c(C#N)cc3c2N)c1	nt	i	i	106	nt	i
COC(=O)c1c(NC(=O)c2ccco2)sc2c1CCC2	i	i	i	i	i	i
C[C@H](CO)N1C[C@H](C)[C@H](CN(C)Cc2cccc(C(=O)O)c2)Oc2ncc(C#C[C@@H](C)O)cc2C1=O	i	i	nt	nt	nt	nt
CCCNC(=O)N1C[C@@H]2[C@H](c3ccccc31)[C@@H](CO)N2Cc1cc(F)ccc1F	i	i	nt	nt	nt	nt
O=C(C1CCCN(S(=O)(=O)c2ccc(F)cc2)C1)N1CCOCC1 (centres undefined)	i	i	i	i	43.3	i
COc1ccc(OC)c(S(=O)(=O)N/N=C\c2ccc3c(c2)OCO3)c1	104.9	i	i	i	i	i
N#Cc1ccc(COC(=O)c2cc(=O)c3ccccc3o2)cc1	nt	i	i	i	i	i
Cc1ccnc(NC(=O)C2COc3ccccc3O2)c1 (centres undefined)	nt	i	i	88	58	i
O=C(COC(=O)c1ccccc1SCC(=O)NC1CCS(=O)(=O)C1)NC1CCS(=O)(=O)C1 (centres undefined)	nt	i	i	i	nt	i
COc1ccc(OC)c2c1C(=O)C(Cl)=C(Cl)C2=O	i	58.3	i	nt	i	i
C[C@@H]1CN(C)C(=O)c2cccc(N(C)C)c2O[C@H]1CN(C)C(=O)OC(C)(C)C	nt	i	nt	nt	nt	nt
CCCC(=O)OCCNc1cc(Sc2nccn2C)c2nonc2c1[N+](=O)[O-]	i	162	nt	i	i	i
CCC1=Nc2cc(C(=O)NCc3ccco3)ccc2Sc2ccc(C)cc21	119	nt	i	i	i	i
CCOC(=O)c1sc(NC(=O)Nc2ccccc2F)nc1C	i	i	i	i	i	i
N#C[C@H]1[C@@H](c2ccccc2-c2ccccc2)[C@@H](CO)N1C(=O)Cc1ccncc1	nt	i	nt	nt	nt	nt
C=C(C)Cn1c(SCC#N)nc2ccccc2c1=O	i	nt	i	i	nt	i
C[C@@H]1CN([C@@H](C)CO)C(=O)c2cc(C#Cc3ccncc3)cnc2O[C@H]1CN(C)CC1CCOCC1	i	i	nt	nt	nt	nt
C[C@H]1CCCCO[C@@H](CN(C)Cc2ccc(C(F)(F)F)cc2)[C@@H](C)CN([C@@H](C)CO)C(=O)c2cc(NS(=O)(=O)c3cn(C)cn3)ccc2O1	i	i	nt	nt	nt	nt
Cc1cc(C)n(C(N)=NC(=O)c2ccc([N+](=O)[O-])cc2)n1	i	i	i	94.5	i	nt
CC(=O)Nc1ccc(NC(=O)CN(c2ccccc2Cl)S(C)(=O)=O)cc1	i	nt	i	i	40.0	i
O=[N+]([O-])c1cc(/C=N/N2CCN(c3ccccc3)CC2)ccc1Cl	i	i	i	i	i	i
O=C(/C=C/c1ccc(Cl)cc1Cl)N1CCc2ccccc21	nt	i	i	i	48.5	i
Cn1cccc1C(=O)OCc1cc(-c2ccco2)on1	nt	i	i	98.5	i	nt
SMILES	miR122 inh	GSIS activator	NSD2 inh	MITF act	Wnt act	DYRK1A inh
COc1ccc(NC(=O)c2sc3nc(C)cc(C)c3c2N)cc1	i	i	i	104	i	nt
O=C(Nc1ccc(F)cc1)N1CCCCN2[C@@H](CO)[C@@H](c3ccc(C#Cc4ccccc4)cc3)[C@@H]2C1	i	44.2	nt	nt	nt	nt
O=C(c1ccc(F)cc1)N1CC(=O)N2[C@H](C1)[C@@H](c1ccc(-c3ccccc3)cc1)[C@@H]2CO	nt	i	nt	nt	nt	nt
Cc1noc(C)c1NC(=O)N(C)C[C@H]1Oc2c(NC(=O)c3nc4ccccc4s3)cccc2C(=O)N([C@H](C)CO)C[C@@H]1C	i	i	nt	nt	nt	nt
c1ccc(C2Oc3ccccc3C3CC(c4cccs4)=NN32)cc1 (centres undefined)	i	nt	i	i	37.8	i
O=S(=O)(NC(=NCc1ccccc1)c1ccc(F)cc1)c1ccc(Cl)cc1	147.9	i	i	i	i	i
Nc1ccccc1-n1nc2ccc3ccccc3c2n1	i	i	i	nt	54.6	nt
Nc1c(C(=O)N2CCCCC2)sc2nc3c(cc12)CCCC3	i	i	i	i	i	i
CC(=O)Nc1ccc(-c2nc3cc(Cl)ccc3o2)cc1	i	i	i	nt	i	nt
